The list is not random: actives were taken first. Their share in the collection is about 8%.
SW480 rerep = DNA re-replication induction in SW480 cells; Potency, µM (doses to about 46.1 µM), hits mostly activators; 340,000 compounds, 1.8% hits; AID 624297; SW480 DNA re-replication, Hoechst DNA content imaging, 48 h; also: nearly all actives have a fitted effect of over 55% in size
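Cells (250 per well) received 23 nL compound or DMSO by pin tool and were kept 48 hr at 37 C, 5% CO2. Nuclei were then stained with Hoechst for 40 min and scanned for DNA content.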
KB-3-1 tox = KB-3-1 parental cell cytotoxicity; Potency, µM (series often up to 46.1 µM), most hits filed as cytotoxic; 400,000 compounds, 1.4% hits; KB-3-1 viability, CellTiter-Glo ATP luminescence, 72 h; also: nearly all actives have a fitted effect of over 60% in size
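Viability of parental KB-3-1 cells, measured by CellTiter-Glo luminescence, followed a 72 h incubation at 37 °C with pinned compounds in phenol-red-free DMEM containing 10% FBS.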
HT1080 IDH1KD tx = toxicity to HT-1080 IDH1 knockdown cells (counter line); 360,000 compounds, 2% hits; AID 686971; Potency, µM (top dose mostly 46.1 µM), most hits filed as cytotoxic; HT-1080 IDH1 knockdown viability, ATP luminescence, 48 h
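HT-1080-IDH1KD cells (IDH1 knocked down), 750/well in RPMI with 5% FBS, treated with compound 48 h at 37 degrees C. Viability by CellTiter-Glo luminescence, normalised to DMSO and no-cell wells; concentration-response curves classed.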
KB-V1 cytotox = KB-V1 MDR subline cytotoxicity | Potency, µM (titrated, usually from 46.1 µM), usual class: cytotoxic | AID 1347076 | 400,000 compounds, 3.4% hits | KB-V1 MDR cells viability, CellTiter-Glo, 72 h; also: nearly all actives have a fitted effect of over 60% in size
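KB-V1, DMEM (no phenol red) + 10% FBS; cpd pin-transferred, titration series; 72 h, 37 degrees C; CellTiter-Glo, luminescence. Data normalized, curve-fit.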
MCF10A rereplic = induces DNA re-replication in MCF 10a normal breast cells. MCF 10A DNA re-replication, Hoechst nuclear intensity, 48 h. Potency, µM (titrated, usually from 46.1 µM), hits mostly activators. 350,000 compounds, 2.9% hits. AID 624296; also: nearly all actives have a fitted effect of over 50% in size
HT1080-NT tox = kills 2HG-producing HT-1080-NT fibrosarcoma cells; Potency, µM (highest dose often 46.1 µM), usual class: cytotoxic; AID 686970; 360,000 compounds, 1.6% hits; HT-1080-NT fibrosarcoma viability, CellTiter-Glo ATP luminescence, 48 h;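 also: NT is the 2HG producing partner of a matched IDH1 knockdown line; nearly all actives have a fitted effect of over 55% in size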
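HT-1080-NT; 750 cells/well; 5% FBS RPMI; 48 h compound, 37 degrees C; CellTiter-Glo luminescence; curve fitting and curve-class assignment.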
A number is an active result; i = inactive; ? = inconclusive; nt = no result given. Calls follow the shape of the dose curve; as a rule, active = well fitted curve in the direction sought with a large enough effect; inconclusive = small, poorly fitted or top-dose-only effect, or another doubt; inactive = no such curve, though single readings can be large; an effect the other way counts as inactive or inconclusive.

SMILES	SW480 rerep	KB-3-1 tox	HT1080 IDH1KD tx	KB-V1 cytotox	MCF10A rereplic	HT1080-NT tox
O=C1Cc2cc(S(=O)(=O)N3CCN(c4ccc(Br)cc4)CC3)ccc2N1	nt	i	nt	i	nt	nt
COCCN1CSC(=S)N(Cc2ccco2)C1	5.8µM	i	i	i	?	i
COc1ccc(C2c3c(-c4ccc(F)cc4)n[nH]c3C(=O)N2c2ccccc2)cc1OC (stereo not given)	nt	?	nt	i	nt	nt
CCOC(=O)c1cnc2c(C)c(Cl)ccc2c1N1CCN(CC)CC1	i	i	15µM	i	?	15µM
Cc1ccc(S(=O)(=O)N(C)Cc2ccc(C(=O)NN=C(CC(C)C)CC(C)C)cc2)cc1	?	?	i	2.3µM	i	i
O=C(c1ccco1)N1CCN(C(=O)c2ccco2)C1=S	5.8µM	11.6µM	16.4µM	16.4µM	2.59µM	?
Cc1cccc(OCC(=O)N/N=C/c2ccc3c(c2)OCO3)c1	i	i	i	i	i	i
Cc1csc2c(N(C)CCO)ncnc12	i	i	i	i	i	i
O=S(=O)(c1ccc(Cl)cc1)N1c2ccccc2Oc2nc3ccccc3nc21	i	?	i	?	14.6µM	i
Cc1cc(C)cc(N(CC(=O)Nc2ccccc2-c2ccccc2)S(=O)(=O)c2ccccc2)c1	i	i	i	i	i	i
Cc1ccc(NC(=O)C(=O)Nc2ccc(C)cn2)nc1	i	i	i	i	i	?
S=C(NCc1ccco1)Nc1ccc(Br)cc1Cl	i	?	i	i	i	i
CCOc1ccc(NCc2nnc(SCc3ccc(Cl)cc3)n2-c2ccccc2)cc1	i	?	i	4.6µM	?	i
CC(C)c1ccc(NC2CCCN(C(=O)c3ccc(N4CCOCC4)cc3)C2)cc1 (stereo not given)	i	i	i	?	i	i
Cc1nc(NCCc2ccc(Cl)cc2)c2nnn(Cc3ccccc3)c2n1	i	i	i	i	i	i
Clc1ccc(CSc2cnnc3ccccc23)cc1Cl	i	i	i	i	i	i
C[C@@]12CCC[C@@](C)(C(=O)O)C1CC[C@@]13C[C@@H](NCc4ccccc4)[C@@](C)(CCC12)C3 (stereo not given in full)	i	i	i	i	i	i
CC(C)CCn1c(-c2nonc2N)nc2ccccc21	?	i	?	i	16µM	?
CC(=NNC(=S)N1CC2CCC(CC2)C1)c1cccc(C)n1	0.411µM	?	?	?	?	i
O=[N+]([O-])c1ccc(/C=N/N/C(=N/c2ccccn2)c2ccccn2)cc1	i	i	10µM	?	i	?
CCc1ccc2oc(C(=O)N3CCN(c4ccccc4OC)CC3)cc(=O)c2c1	?	18µM	13µM	23µM	12µM	?
COc1ccc(S(=O)(=O)c2nnn(-c3ccc(C)c(Cl)c3)c2C)cc1	nt	?	nt	i	nt	nt
Cc1cc([N+](=O)[O-])nn1CCCC(=O)O	i	i	i	?	i	i
Cc1ccc(CN2CCN(C3CCN(C(=O)Nc4ccccc4C(F)(F)F)CC3)C(=O)C2=O)cc1	nt	i	nt	i	nt	nt
O=C(NC1CCCCC1)C(c1ccccc1F)n1c(=O)c(-c2cc3ccccc3[nH]2)nc2ccccc21 (stereo not given)	nt	?	?	?	nt	i
SMILES	SW480 rerep	KB-3-1 tox	HT1080 IDH1KD tx	KB-V1 cytotox	MCF10A rereplic	HT1080-NT tox
Cc1n[nH]c(C)c1S(=O)(=O)N(CC(=O)NCc1ccccc1Cl)c1ccc(C(C)C)cc1	nt	i	nt	i	nt	nt
C=CCn1c(=S)[nH]c2ccc(Br)cc2c1=O	i	?	i	?	i	i
COc1ccc(-n2c(N)c(C(=O)NCc3ccco3)c3nc4ccccc4nc32)c(OC)c1	2.1µM	i	i	i	7.1µM	i
COc1ccc(C)c2sc(NC(=O)c3ccc(S(=O)(=O)N4CCOCC4)cc3)nc12	nt	i	nt	i	nt	nt
O=C(Nc1ccc2c(c1)OCO2)N1CCN(C/C=C/c2ccccc2)CC1	i	i	i	21µM	i	i
O=C1/C(=C\c2ccco2)SC(=S)N1c1ccc(O)cc1	20.6µM	i	i	i	i	i
O=C1C=C(NCc2ccc(Cl)cc2Cl)C2(CCCCC2)O1	?	i	i	i	9.2µM	i
COc1ccc(CNC(=O)c2ccc(S(=O)(=O)N3CC(C)CC(C)C3)cc2)cc1OC (stereo not given)	i	i	i	7.3µM	i	i
O=C(CS(=O)(=O)c1cccc2nsnc12)NCc1ccccc1	nt	i	nt	?	nt	nt
COc1ccccc1NS(=O)(=O)c1ccc(C(=O)N2CCCC(C(F)(F)F)C2)cc1 (stereo not given)	i	i	i	i	i	i
Cc1[nH][nH]c(=O)c1C(c1c(C)[nH][nH]c1=O)c1cn(Cc2ccccc2Cl)c2ccccc12	16µM	7.3µM	18µM	18µM	6.5µM	?
O=C(/C=C/c1ccc(F)cc1)Nc1nc2ccccc2[nH]1	i	nt	nt	nt	i	nt
CC(=O)N(CCC(Cc1ccccc1)c1ccc2c(c1)OCO2)Cc1ccc(Cl)cc1 (stereo not given)	?	?	?	?	16µM	?
CC(=O)Cc1nsc(Nc2ccc(Cl)cc2)n1	i	i	i	i	i	i
COc1ccc(S(=O)(=O)NC(=O)C2(C)CCN2C(=O)Cc2cc(C)cc(C)c2)cc1 (stereo not given)	nt	i	i	i	nt	i
O=S1(=O)c2ccc(Br)cc2N2CC[C@H](C2)N1Cc1ccc(Cl)cc1	6.5µM	?	7.3µM	?	3.3µM	?
Cc1ccc(S(=O)(=O)c2c(C)nn(C(C)(C)C)c2OC(=O)c2cccs2)cc1	i	i	25.9µM	i	18.4µM	23.1µM
O=C1N/C(=C\c2ccc(O)cc2)C(O)=C1C=NCc1ccccc1	i	?	i	?	10µM	?
CCc1ccc2c(c1)[C@H]1OCC[C@H]1[C@@H](c1cccs1)N2	5.2µM	13µM	3.7µM	?	5.8µM	4.1µM
S=C(Nc1ccc(Cl)c(Cl)c1)NC1CCN(Cc2ccccc2)CC1	?	?	23µM	?	?	26µM
COc1ccc(C2CC(c3ccccc3)=NN2c2ccccc2)c(C(=O)O)c1OC (stereo not given)	?	i	i	i	18µM	i
Cc1cc(=O)[nH]c2ccc([N+](=O)[O-])cc12	nt	i	nt	i	nt	nt
Cc1cccn2c(=O)c3cc(C#N)c(=N)n(CCN4CCOCC4)c3nc12	i	i	i	i	i	i

Assay outcomes: PubChem BioAssay, National Center for Advancing Translational Sciences (NCATS)
